This is part of a sample that, as a whole, favours compounds with a hit. Of some 79,000 tested, about 15% had one in any assay. Rule as the data show it: active = growth inhibition above about 70%; inactive = the rest.
Columns and labels:
[1] = NCI Yeast Anticancer Drug Screen. Data for the rad50 strain (AID 155);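 also: 0% = growth of vehicle-only cultures of the same strain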; details: S. cerevisiae rad50 strain growth inhibition; at 50.0 µM; hits give high values
In short: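 Yeast carrying a defined DNA repair defect were exposed to test compounds, and growth was compared with vehicle-treated controls to give percent inhibition.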

[2] = NCI Yeast Anticancer Drug Screen. Data for the mec2-1 strain (AID 157); details: S. cerevisiae mec2-1 strain, at 50.0 µM, hits give high values
In short: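 Yeast mec2-1 mutant treated with compound. Readout: growth inhibition vs vehicle controls.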

[3] = NCI Yeast Anticancer Drug Screen. Data for the sgs1 mgt1 strain (AID 161);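 also: 0% = growth of cultures given vehicle only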; details: S. cerevisiae sgs1 mgt1 strain, at 50.0 µM, hits give high values
In short: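 Inhibition of yeast growth, normalised to vehicle-treated controls, is reported for a strain bearing genetic alterations in DNA damage repair.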

[4] = NCI Yeast Anticancer Drug Screen. Data for the cln2 rad14 strain (AID 165);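 also: 0% = growth equal to vehicle treated cultures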; details: S. cerevisiae cln2 rad14 strain, at 50.0 µM, hits give high values
In short: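 cln2 rad14 yeast strain; compound exposure; growth inhibition read vs vehicle controls.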

[5] = NCI Yeast Anticancer Drug Screen. Data for the bub3 strain (AID 167); details: S. cerevisiae bub3 mutant strain, at 50.0 µM, hits give high values
In short: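 Compounds were applied to a genetically altered yeast strain carrying a cell-cycle control defect. Growth inhibition was scored against vehicle-treated controls.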

[6] = NCI Yeast Anticancer Drug Screen. Data for the mlh1 rad18 strain (AID 175); details: S. cerevisiae mlh1 rad18 strain growth inhibition; at 50.0 µM; hits give high values
In short: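 Yeast w/ defined DNA-repair lesions; compound exposure; growth vs vehicle controls → % inhibition.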

Measured: growth inhibition

O=C1C2=C(Nc3cc(Cl)ccc3N2)OC1c1ccc(C2OC3=C(Nc4ccc(Cl)cc4N3)C2=O)cc1 (stereo unspecified)
inactive: [1] -20.1% | [2] 11.2% | [3] -7.05% | [4] -33.5% | [5] -7.3% | [6] 17.8%

CC(=O)NCC(N)=S
inactive: [1] 5.85% | [2] -24.1% | [3] 0.65% | [4] -1.55% | [5] 5.3% | [6] 4%

N#Cc1c(F)c(F)c(Oc2c(F)c(F)c(F)c(F)c2F)c(F)c1Oc1c(F)c(F)c(F)c(F)c1F
inactive: [1] -1.1% | [2] 11% | [3] -11.8% | [4] 9% | [5] -0.3% | [6] 5.8%

COc1cccc(CC(=O)O)c1OC
inactive: [1] 22.9% | [2] -4.75% | [3] -12% | [4] 1.8% | [5] -3.5% | [6] 12.6%

CN1C(C(=O)Nc2nccs2)=C(O)c2ccccc2S1(=O)=O
inactive: [1] 2.15% | [2] 7.35% | [3] 19.9% | [4] -11.2% | [5] 7.05% | [6] 21.6%

O=[N+]([O-])c1cccc2cnccc12
inactive: [1] -7.25% | [2] 22.4% | [3] 3.9% | [4] -21.1% | [5] 5.5% | [6] 17.6%

Cc1ccc(/C(=C/CN2CC3CCC(CC3)C2)c2ccccc2)cc1
inactive: [1] -1.15% | [2] -4.5% | [3] 11.9% | [4] -14.3% | [5] 10.4% | [6] -13.8%

CCOC(=O)c1nc2ccc(C(F)(F)F)cc2nc1NCc1ccc(F)cc1
inactive: [1] -13.9% | [2] 7.6% | [3] 20.7% | [4] 10.2% | [5] 12.9% | [6] -48.2%

O=C(O)C(c1cccs1)C1(O)CCCCC1 (stereo unspecified)
inactive: [1] -0.75% | [2] -7.2% | [3] -2.25% | [4] -1.65% | [5] -2.5% | [6] -5.3%

OCC1CCCCCCCCCC1
inactive: [1] 36.3% | [2] -10.7% | [3] 29.8% | [4] 25.1% | [5] 20.1% | [6] 44.5%

O=C(OCC1OC(Br)CC(OC(=O)c2ccc([N+](=O)[O-])cc2)C1OC(=O)c1ccc([N+](=O)[O-])cc1)c1ccc([N+](=O)[O-])cc1 (stereo unspecified)
inactive: [1] 6.9% | [2] 9.95% | [3] 18.1% | [4] -22.4% | [5] -8.95% | [6] 35.5%

N=C(N)c1ccc(OCCOc2cccc(N)c2)cc1
inactive: [1] 3.35% | [2] -15.8% | [3] 11.2% | [4] -39% | [5] -5% | [6] 13.5%

Cc1cc(C)c(NC(=O)NC2CCCCC2)cc1C
inactive: [1] 3.95% | [2] -9.3% | [3] 4.15% | [4] -1.6% | [5] 10.2% | [6] 34.9%

CC(O)C(O)C(O)C1OC1=O (stereo unspecified)
inactive: [1] 0.95% | [2] -9.8% | [3] 0.75% | [4] -43% | [5] -8.9% | [6] -1.05%

O=C1OC(=O)C2(Cl)C3C=CC(C3)C12 (stereo unspecified)
inactive: [1] 9.3% | [2] -8.15% | [3] -15.6% | [4] -72.6% | [5] -16.3% | [6] 4.8%

CN(C)c1ccc(/C=C/c2ccc(/C=C/c3ccc(N(C)C)cc3)cc2)cc1
inactive: [1] -15.1% | [2] -9.9% | [3] 5% | [4] 10.2% | [5] -11.4% | [6] 20.8%

Cc1cccc(Cl)c1NC(=O)c1ccc(C(=O)Nc2c(C)cccc2Cl)cc1
inactive: [1] -3% | [2] -17.1% | [3] 5.25% | [4] 4.05% | [5] 2.6% | [6] -12.1%

N#C[C@H](c1nc2ccccc2s1)c1nc2ccccc2nc1Cl
inactive: [1] 4.95% | [2] 6.85% | [3] 22.4% | [4] 1.45% | [5] 5.15% | [6] 5.25%

CN1CCC(c2ccccc2)(C(O)(c2ccccc2)c2ccccc2)CC1
inactive: [1] 3.15% | [2] 1.25% | [3] -6% | [4] 12.1% | [5] 0.65% | [6] 12.7%

Cc1cc(NS(=O)(=O)c2ccc(Nc3c4ccccc4nc4c(C(=O)NCCN(C)C)cccc34)cc2)no1
inactive: [1] -37.8% | [2] 3.4% | [3] -41.5% | [4] 11.9% | [5] -22.7% | [6] -14.6%

Cc1cccn2nnnc12
inactive: [1] -7.75% | [2] -12.2% | [3] -9.1% | [4] 9% | [5] 1.65% | [6] -10.8%

O=[N+]([O-])c1ccc(-n2cnc3c(Cl)ncnc32)cc1
inactive: [1] 1.2% | [2] 35.9% | [3] 14.6% | [4] -0.55% | [5] 28.4% | [6] 0.6%

O=C(NC(=O)c1c(F)cccc1F)Nc1ccc(Br)cc1
inactive: [1] 29.2% | [2] 53.3% | [3] 19.4% | [4] 7.25% | [5] 34.5% | [6] 23.4%

O=C1C(Cc2ccccc2)C(=O)N2c3ccccc3C=CC2N1c1ccccc1 (stereo unspecified)
inactive: [1] 13.2% | [2] 13.7% | [3] 4.6% | [4] 0.55% | [5] -10% | [6] 8.45%

CCN(CC)CCCS/C(N)=N\S(=O)(=O)c1ccc(N)cc1
inactive: [1] -6.35% | [2] -41% | [3] -20.2% | [4] -7.8% | [5] -0.5% | [6] -16.6%

COC(=O)c1cccc(Cl)c1C(=O)c1ccc(C)cc1C
inactive: [1] -25% | [2] -8.3% | [3] -9.1% | [4] -52.9% | [5] 31.1% | [6] 11.4%

COc1cc2c(cc1OC)C(c1ccccc1)OCC2 (stereo unspecified)
inactive: [1] -8.25% | [2] 9.65% | [3] 6.8% | [4] -46.1% | [5] -2.6% | [6] -2.05%

[Cl][Cu][Cl].c1ccc2c(c1)Sc1ccccc1[N+]2=c1ccc2nc3ccccc3sc-2c1
inactive: [1] 26.1% | [2] 45.8% | [3] 29.8% | [4] 2.7% | [5] 29.9% | [6] 35%

CN(C(=O)C12C3C4C5C3C1(C(=O)O)C5C42)C(C)(C)C (stereo unspecified)
inactive: [1] 35.4% | [2] 12.2% | [3] 0.85% | [4] 18.8% | [5] 28.1% | [6] 25.9%

CC(=O)CC(=O)Nc1ccc(Cc2ccc(Br)cc2)cc1
inactive: [1] 23.7% | [2] -5.55% | [3] 9.55% | [4] 18.5% | [5] 4.15% | [6] 18.9%

COC(=O)/C(=N\NC(C)(C)C)C(C(=O)C(=O)Nc1cc(C)ccc1C)c1nc2ccccc2[nH]c1=O (stereo unspecified)
inactive: [1] -18.8% | [2] -6.9% | [3] -1.5% | [4] 18.8% | [5] -7.95% | [6] -17.8%

NNC(=O)c1ccc(-c2ccc[nH]2)[nH]1
inactive: [1] 10.7% | [2] 0.7% | [3] -20.9% | [4] -75.5% | [5] -14.4% | [6] 5%

CCCCCCCCCC[C@@H](OC(C)=O)[C@@H]1CC[C@@H]([C@@H]2CC[C@@H]([C@@H](O)CC#C/C=C/CCCCCCC[C@@]3(Sc4ccccc4)C[C@H](C)OC3=O)O2)O1
inactive: [1] -27.9% | [2] -8.2% | [3] -16.1% | [4] 4.25% | [5] -15.3% | [6] -12.1%

CC1(C)OB(O)OC1(C)C
inactive: [1] -10.4% | [2] 12.7% | [3] -35.2% | [4] 14.6% | [5] -0.9% | [6] -9.7%

O=C(Nc1cccc2c1[nH]c1c(-c3ccccc3)nccc12)c1ccccc1[N+](=O)[O-]
inactive: [1] 58.1% | [2] 45.1% | [3] 49.2% | [4] 23.2% | [5] 42.6% | [6] 51.5%

CC1OC(OC2C(OC(=O)[C@@H]3CC(C)(C)C[C@H]4C5=CC[C@@H]6[C@@]7(C)C[C@H](O)[C@H](OC8OC(CO)C(O)C(O)C8O)[C@@](C)(CO)[C@@H]7[C@H](O)C[C@@]6(C)[C@]5(C)CC[C@@]34C)OCC(O)C2O)C(O)C(O)C1O (stereo partly specified)
inactive: [1] -22.4% | [2] -20.7% | [3] -18.1% | [4] -14.2% | [5] -1.8% | [6] -64.4%

Source: PubChem BioAssay (NCI)
